From PubChem BioAssay AID493098 (Sanford-Burnham Center for Chemical Genomics, 2011) come the findings set out here.

The campaign covered roughly 340,000 compounds. About 1,700 (0.5%) were called active. The list comes from a sample in which actives are over-represented; it also holds similar structures and randomly drawn compounds. A number with no mark means an inactive call.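 The calls were made as follows: active = compounds whose inhibition of the agonist-driven luminescence signal at 20 µM reaches about 50% (limit read from the data); inactive = the rest.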

Sequence of C-C chemokine receptor type 6 (Homo sapiens) (P51684 whole entry, looked up): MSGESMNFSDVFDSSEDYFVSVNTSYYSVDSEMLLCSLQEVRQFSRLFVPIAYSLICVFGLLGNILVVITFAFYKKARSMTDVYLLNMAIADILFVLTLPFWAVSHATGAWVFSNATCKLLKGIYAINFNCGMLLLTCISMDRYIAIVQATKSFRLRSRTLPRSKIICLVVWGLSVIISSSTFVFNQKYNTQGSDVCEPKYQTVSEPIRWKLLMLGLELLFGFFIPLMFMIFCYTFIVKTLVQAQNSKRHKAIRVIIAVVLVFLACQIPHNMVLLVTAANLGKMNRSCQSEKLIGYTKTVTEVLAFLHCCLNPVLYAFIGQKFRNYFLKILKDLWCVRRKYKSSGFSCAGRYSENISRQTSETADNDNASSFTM

This assay addresses C-C chemokine receptor type 6 (Homo sapiens) (UniProt P51684). The assay can be described thus: CCR6 receptor antagonists, primary screen, cell-based, CHO-K1, luminescence, beta-arrestin, uHTS (AID 493098).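 Also: cells stimulated with CCL20 at 14 nM final; plate controls were DMSO with CCL20 for no effect and DMSO without agonist for full effect.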 The conditions noted are these: CHO-K1 CCR6 PathHunter beta-arrestin, CCL20-stimulated, at 20 µM, hits give high values.
The inhibition is the change of the read-out against control, counted positive when it falls. For the compound `O=C(Nc1ccccc1Cl)/C(Cl)=C(\Cl)S(=O)c1ccccc1` (configuration not stated), the inhibition is 95.1% (active).

Turning to `Cc1nc(C)c(-c2nnc(-c3cccc(S(=O)(=O)N(C)C)c3)o2)cc1C(=O)NN`, the inhibition was 8.51%.

For the compound `CCN(CC)C(=O)c1nc[nH]c1C(=O)N(C)Cc1ccccc1`, the inhibition was 9.33%.

On to `CC(C)NC(=O)c1ccc(Sc2ccccc2)c([N+](=O)[O-])c1`, for which the inhibition was 10.2%.

Consider `COC(=O)c1ccc(NCC(=O)c2ccccc2)cc1`, for which the inhibition is 72.6% (active).

As to `O=C(N/N=C/c1cc([N+](=O)[O-])ccc1O)/C(=C\c1cccs1)NC(=O)c1ccccc1`, the inhibition is 34.4%.

`O=C(Nc1cccc([N+](=O)[O-])c1)Nn1cnnc1`: the inhibition was 12.5%.

For `COc1ccc(CNc2nccs2)cc1`, the inhibition was 19.1%.

For `COc1cccc(OC)c1C(=O)NC(=S)Nc1ccc(N2CCOCC2)c(Cl)c1`, the inhibition is 8.18%.

On to `COc1cc2c(-c3ccc4c(c3)OCO4)c(-c3ccsc3)oc(=O)c2cc1OC`, for which the inhibition is 21%.

In the case of `COC(=O)Cc1ccc(NC(=S)NCc2ccccc2)cc1`, the inhibition was -10.8%.

As to `Cc1cccc(N(C)C(=O)c2cc(S(=O)(=O)N3CCCCC3)c[nH]2)c1`, the inhibition was -9.41%.

On to `O=C(COc1ncnc2ccccc12)NC(=O)NCc1ccccc1`, for which the inhibition is 3.38%.

Consider `Cc1c(NC(=O)CSc2nnc(-c3cccnc3)n2N)c(=O)n(-c2ccccc2)n1C`, for which the inhibition is 5.23%.

`Cc1ccc(C(=O)CNc2ccc(F)cc2)cc1`: the inhibition is 90.9% (active).

In the case of `COc1cc(CN2CC(C)CC(C)C2)cc([N+](=O)[O-])c1O` (configuration not stated), the inhibition was 5.99%.

As to `Cc1cccc(CS(=O)(=O)c2ncc(Cl)c(C(=O)Nc3ccc(F)cc3)n2)c1`, the inhibition was 79.4% (active).

Take `Cc1cc(NC(=O)CCC(=O)N(Cc2ccccc2)C(C(=O)NC2CCCC2)c2ccc(C)o2)no1` (configuration not stated): the inhibition was 7.11%.

As to `O=C(NN=Cc1ccc([N+](=O)[O-])cc1)C1CC1`, the inhibition was -1.3%.

Consider `CC1CC2=C(CC1/C=N/NC(N)=S)C(C)(C)CCC2` (configuration not stated), for which the inhibition was 76.2% (active).

Consider `COc1ccc(F)cc1C(=O)COC(=O)c1n[nH]c(=O)c2ccccc12`, for which the inhibition is 24.8%.

Regarding `O=C(/C=C/Sc1ncn[nH]1)c1ccc(Cl)cc1`, the inhibition was 31.6%.

For `Cc1ccc(S(=O)(=O)N2CCN(C)CC2)cc1`, the inhibition was 13.6%.

Regarding `O=C(Nc1ccc(Br)cc1F)C1CC(=O)N(C2CCCCC2)C1` (configuration not stated), the inhibition is 1.54%.

For the compound `Cc1cccc(NC(=O)Cc2ccc(Br)cc2)n1`, the inhibition is 13.2%.

As for `Cc1cc(Cl)nc(NC(=O)Nc2cccc(Cl)c2)n1`, the inhibition was 16%.

For `CCOc1ccc(C(=O)NC(=S)Nc2ccc(NC(=O)C(C)C)cc2)cc1[N+](=O)[O-]`, the inhibition is 28.1%.

With `COc1ccc2c(c1)[C@H]1[C@H](CO2)[C@H](c2ccccc2)[C@]2(C)C(=O)Nc3cc(F)c(F)cc3C(=O)N12`, the inhibition was -0.31%.

For the compound `NC(=O)C1(Nc2ccc([N+](=O)[O-])cc2)CCCC1`, the inhibition was 4.74%.

Consider `CC1=C/C(=N\OS(=O)(=O)c2ccccc2)C=CC1=O`, for which the inhibition is 80.3% (active).

For the compound `Cc1ccc(S(=O)(=O)N2CCC(Oc3ccc(-n4cnnn4)cc3)CC2)cc1`, the inhibition is 3.04%.

Take `COc1ccc(S(=O)(=O)NC(C)C(=O)Nc2cccc([N+](=O)[O-])c2)cc1` (configuration not stated): the inhibition is 7.92%.

For the compound `O=C(CC1OC(=O)c2ccccc21)NC1CCCCC1` (configuration not stated), the inhibition was 19.9%.

Turning to `Cc1nc2nc(SCC(=O)Nc3cccc(F)c3)[nH]c2cc1Br`, the inhibition was -8.14%.

Take `O=C(Cc1ccccc1)N1N=C(c2ccncc2)CC1(O)C(F)(F)F` (configuration not stated): the inhibition is 6.09%.

In the case of `Cc1ccc2c(c1)C1C[N+](C)(CC(=O)c3ccccc3)CCC1N2C(=O)c1ccccc1Cl` (configuration not stated), the inhibition is 7.95%.

For the compound `Cc1cccc(N2C(=O)CC(SC(N)=Nc3ccccc3)C2=O)c1` (configuration not stated), the inhibition is 5.48%.

Take `COC(=O)c1sc(-c2ccc(C(C)(C)C)cc2)cc1NC(=O)/C=C/C(=O)O`: the inhibition is -1.25%.

For `CSCCC(NC(=O)COc1ccccc1)C(=O)OCC(=O)c1cc2ccccc2o1` (configuration not stated), the inhibition is 59.6% (active).

Take `N#CCCn1cnc2ccccc21`: the inhibition is 8.21%.

Consider `Cc1nnc(NC(=O)Cn2c(=O)sc3ccccc32)s1`, for which the inhibition is -5.17%.

Turning to `CCOc1ccc(NC(=O)c2nc(SCC)ncc2Cl)cc1`, the inhibition was 3.21%.

With `COc1ccc(CCOC(=O)CNC(=O)c2ccc(Cl)cc2Cl)cc1`, the inhibition was 27.9%.

Regarding `COCC1CCCN(Cc2cn[nH]c2-c2cc3ccccc3o2)C1` (configuration not stated), the inhibition was 7.28%.

For `COC(=O)Cc1c(-c2[nH]c3ccccc3c2CC(=O)OC)[nH]c2ccccc12`, the inhibition is 85.9% (active).

`O=C1/C(=C\c2ccc([N+](=O)[O-])cc2)CS(=O)(=O)C/C1=C/c1ccc([N+](=O)[O-])cc1`: the inhibition is 102% (active).

In the case of `CCOc1ccc(S(=O)(=O)N2CCCCC2)cc1NC(=O)CN1CCCC1c1cccs1` (configuration not stated), the inhibition is 13.2%.

Regarding `Cc1nc(-c2ccc(F)cc2)c(CC(=O)Nc2cc(S(=O)(=O)N3CCCCC3)ccc2C)s1`, the inhibition was 5.08%.

Turning to `O=C1C=C(NS(=O)(=O)c2ccccc2)C(=O)c2ccccc21`, the inhibition was 29.7%.

Take `Cc1cc(C)cc(OCC(=O)NNC(=O)CCN2C(=O)c3ccccc3C2=O)c1`: the inhibition was 10.7%.

Take `Cc1cc(C(=O)N2CCC(C(=O)O)CC2)c(C(F)(F)F)o1`: the inhibition is 4.3%.

Turning to `CCc1ccc(N(C(=O)c2csnn2)C(C(=O)NC2CCCCC2)c2cccnc2)cc1` (configuration not stated), the inhibition is 18.2%.

On to `O=C1c2cccnc2C(Nc2ccc(S(=O)(=O)N3CCCCCC3)cc2)N1Cc1ccccc1` (configuration not stated), for which the inhibition is 5.72%.

For the compound `CN(C(=O)CSc1nnc(Nc2ccccc2)s1)C1CCS(=O)(=O)C1` (configuration not stated), the inhibition is 4%.

As for `CCOc1ccc(C(=O)NC(=S)Nc2ccc(N3CCOCC3)c(Cl)c2)cc1[N+](=O)[O-]`, the inhibition was 53.9% (active).

With `C#CCO[C@@H]1C[C@H](n2cnc3c(=O)[nH]c(NC(=O)C(C)C)nc32)O[C@@H]1CO`, the inhibition was -6.43%.

Turning to `O=[N+]([O-])c1ccccc1S(=O)(=O)Nc1cccc2cccnc12`, the inhibition was 54.6% (active).

For `COc1ccc(NC(=O)CC(NC(C)c2ccccc2)C(=O)O)cc1` (configuration not stated), the inhibition was 0.17%.

Regarding `COc1ccc2c(c1)c(=Cc1ccc(N(C)C)cc1)c1cc(-c3ccccc3)[n+](C)n12`, the inhibition was 67.2% (active).

With `Cc1nn(C(C)CC(=O)O)c(C)c1C` (configuration not stated), the inhibition is -5.98%.

With `CC1CN(Cc2ccco2)C(=S)N(c2ccccc2)C1=O` (configuration not stated), the inhibition was 9.82%.

With `OCCNc1nc(Nc2ccc(Cl)c(Cl)c2)nc2ccccc12`, the inhibition is -13.9%.

On to `Cc1cccc(C)c1N1CCN(S(=O)(=O)N2CCCCC2)CC1`, for which the inhibition is 18.8%.

Turning to `Cc1ccc(C)c(NC(=O)c2ccc3nccnc3c2)c1`, the inhibition was -3.74%.

On to `Cc1ccc(N=Cc2c(O)n(-c3nccs3)c(=O)c3ccccc23)c(C)c1`, for which the inhibition was 17.6%.

Turning to `O=[N+]([O-])c1ccc(O)c(/C=N/Nc2ccccc2[N+](=O)[O-])c1`, the inhibition is 55.9% (active).

As to `COC(=O)c1ccc(NCc2cc(O)ccc2O)cc1`, the inhibition is 20.3%.

As for `CCN1CCN(C(=O)CSc2ccc(C)cc2)CC1`, the inhibition is 6.4%.

Turning to `C/C(N)=C(\C#N)C(=O)NCCc1ccccn1`, the inhibition is 4.85%.

Consider `Cc1c(NC(=O)CSc2cccc3cccnc23)c(=O)n(-c2ccccc2)n1C`, for which the inhibition was 59.7% (active).

As to `CC1(C)CC2CC(C)(CN2c2ncnc3ccc(Br)cc23)C1` (configuration not stated), the inhibition is 10.7%.

`O=c1nc(N/N=C/c2ccco2)cn[nH]1`: the inhibition is 3.85%.

`O=C(COC(=O)c1cc(S(=O)(=O)N2CCOCC2)ccc1Cl)NCCc1ccccc1`: the inhibition was 9.32%.

As for `Cc1cnc(C(=O)N2CCCC(C(=O)c3ccc(C(F)(F)F)cc3)C2)cn1` (configuration not stated), the inhibition was 15.2%.

In the case of `Oc1ccc2ccccc2c1N=Nc1nccs1`, the inhibition was 94.3% (active).

Take `O=C1Nc2ccc([N+](=O)[O-])cc2C1=Nc1cccc(CO)c1`: the inhibition is 57.4% (active).

`O=c1ccc2c(-c3ccccc3S(=O)(=O)O)c3ccc(O)c(O)c3oc-2c1O`: the inhibition was 64.6% (active).

For the compound `O=C(NC(=S)Nc1ncccn1)c1ccccc1Br`, the inhibition is 1.75%.

As for `CCOc1ccc(NC(=O)COC(=O)C2CCC(=O)N2)c([N+](=O)[O-])c1` (configuration not stated), the inhibition is -15.3%.

As to `COc1ccc(N2CCN(CCNC(=O)c3nnc(Cc4c(F)cccc4Cl)o3)CC2)cc1`, the inhibition is 14.8%.

As for `NC(=O)NC(CC(=O)NNC(=O)c1ccccn1)c1ccc(Cl)cc1` (configuration not stated), the inhibition is -16.2%.

With `Cc1ccc2oc(=O)c3cnn(CC(=O)N(Cc4ccco4)C4CCCCC4)c3c2c1`, the inhibition is 20.4%.

With `CC(=O)N(C1=C(Cl)C(=O)c2ccccc2C1=O)c1ccc(C(=O)O)cc1`, the inhibition is 11.9%.

For the compound `CCCOC(=O)Cc1c(O)c2ccccc2[nH]c1=O`, the inhibition is -17.8%.

As for `CCn1c(SCC(=O)N/N=C/c2ccncc2)nc2ccccc21`, the inhibition was 10.1%.

Take `O=C(NNc1cc(Cl)ccc1Cl)c1cccnc1Cl`: the inhibition is 13.2%.

Take `Cc1cccc(CSc2ccc(-c3cccs3)nn2)c1`: the inhibition is 7.33%.

As to `O=C(N/N=C/c1cc(Cl)cc([N+](=O)[O-])c1O)C(O)(c1ccccc1)c1ccccc1`, the inhibition is 54.2% (active).

Take `O=[N+]([O-])c1cc(Br)c(O)c(/C=N/Nc2nc3ccccc3s2)c1`: the inhibition was 54.2% (active).

Take `O=C(NC1CC1)C(Cc1ccccc1)NS(=O)(=O)c1ccccc1F` (configuration not stated): the inhibition is 6.69%.

On to `O=C(C1CC1)N1N=C(c2ccc(Br)cc2)CC1(O)C(F)(F)F` (configuration not stated), for which the inhibition was 2.39%.

For `CC(=NNC(=S)N1CCCCCC1)c1ccccn1`, the inhibition is 21.3%.
